Screening data: PubChem, Broad Institute
A selection follows.
aSyn UTR act: Activators via SNCA 5'UTR binding, MLPCN; alpha-synuclein 5'UTR reporter, activators screen; hit rate 7.1% among 300,000; activity score, % (tested at 7.5 µM), hits read low; in the data active means activity score below about -60%
Large screens that a line does not name were inactive.

O=C(N/N=C1\CCCCc2ccccc21)c1ccccn1	aSyn UTR act -91.8
Cc1cccc(/C=C2\Oc3cc(OS(C)(=O)=O)ccc3C2=O)c1	aSyn UTR act -63.8
Cc1ccc(NC(=O)c2ccc3nc[nH]c3c2)c(O)c1	aSyn UTR act -99
COc1ccc(C(=O)Nc2nccs2)cc1	aSyn UTR act -119.9
O=[N+]([O-])c1cccnc1NCCNc1ncc(C(F)(F)F)cc1Cl	aSyn UTR act -178
CCCCSc1nnc(-c2ccc(OC)cc2)n1C	aSyn UTR act -133
O=C(Oc1ccc2ccccc2c1Cl)N1CCCC1	aSyn UTR act -78.8
O=C(Nc1ccc(F)cc1F)c1cc2n(n1)C(C(F)(F)F)C1CCCCC1N2 (stereo not drawn)	aSyn UTR act -68.6
c1ccc(-n2cnc3cc(NCc4cccs4)ccc32)cc1	aSyn UTR act -166.7
CS(=O)(=O)N1CCN(c2ccccc2NC(=O)c2ccc([N+](=O)[O-])o2)CC1	aSyn UTR act -123
CCn1c(O)c(N=Nc2ccc3ccccc3n2)c2ccccc21	aSyn UTR act -143.1
Cc1cccc(C(=O)O/N=C(\N)c2ccc(Cl)cc2)c1	aSyn UTR act -108
Cc1nn(-c2ccccc2Cl)c(Cl)c1/C=N/Nc1nc2ccccc2s1	none
CC(C)(C)C(=O)/C(=C\c1ccc([N+](=O)[O-])cc1)n1cncn1	aSyn UTR act -277
CC(C)(C)c1ccc(C(=O)Nc2ccc(Cl)cc2)cc1	aSyn UTR act -110
COc1cc(CO)ccc1OCC(=O)Nc1ccc(Br)cc1	aSyn UTR act -85.6
CC(=O)c1c(C)[nH]c(C(=O)Nc2nccs2)c1C	aSyn UTR act -135
O=C(O)c1cccc(OCc2ccccc2Cl)c1	aSyn UTR act -188.5
CN(C(=O)c1ccc(NC(=O)c2ccco2)cc1)c1ccccc1	aSyn UTR act -76
COCc1cc(=O)n2[nH]c(-c3cccc(Br)c3)cc2n1	aSyn UTR act -75.1
N#CC(Cc1ccc(OC(F)F)cc1)c1nc2ccccc2[nH]1 (stereo not drawn)	aSyn UTR act -157
Cc1cc(C(=O)COC(=O)c2ccc(Cl)c(S(N)(=O)=O)c2)c(C)n1C1CC1	aSyn UTR act -142.8
Cn1c(/C(C#N)=C/c2ccc(O)cc2)nc2ccccc21	aSyn UTR act -125.8
Cc1ccc(C(=O)Cn2cnc3ccccc3c2=O)cc1C	aSyn UTR act -155
O=C1c2ccccc2NC(c2ccc3c(c2)OCO3)N1O (stereo not drawn)	aSyn UTR act -121
CCn1nccc1C(=O)Nc1ccc(Cl)cn1	aSyn UTR act -96.3
O=[N+]([O-])c1ccc(NNC(=S)Nc2ccccc2)cc1	aSyn UTR act -122.0
COc1cccc(C(=O)Nc2ccc3c(c2)C(=O)c2ccccc2C3=O)c1	aSyn UTR act -164
c1ccc2c(c1)oc1c(Nc3ccc4c(c3)OCCO4)ncnc12	aSyn UTR act -142
Cc1ccc(/C=C2\SC(=S)N(CCCC(=O)NNC(=O)c3ccccc3O)C2=O)cc1	none
CCn1nccc1C(=O)Nc1ccc(C)c(C)c1	aSyn UTR act -178
O=C(Nc1ccc2cccnc2c1)c1ccc(Br)cc1	aSyn UTR act -64.6
Cc1ccc(C(=O)c2cc([N+](=O)[O-])ccc2N2CCOCC2)c(C)c1	none
Cc1ccc(N=c2c([N+](=O)[O-])nn(-c3ccccc3)n2O)c(C)c1	aSyn UTR act -195
N#C/C(C(=O)N1CCOCC1)=C1\Nc2ccccc2S1	aSyn UTR act -65.4
O=C(Nc1ccc2nn(-c3ccc(F)cc3)nc2c1)c1cccnc1	aSyn UTR act -94
COc1cc2c(cc1NC(=O)c1cccc([N+](=O)[O-])c1)oc1ccccc12	none
Cc1ccc(NC(=S)NC(=O)C2CCC2)cc1C	aSyn UTR act -95
O=c1c2c(nc3cc(-c4ccc(Cl)cc4)[nH]n13)CCS2	aSyn UTR act -131.5
Cc1ccc2nc(-c3ccc(NC(=O)CN4C(=O)NC(C)(c5ccc(OC(F)F)cc5)C4=O)cc3)sc2c1 (stereo not drawn)	aSyn UTR act -136
COc1ccc(O)c(C(=O)c2cnn(-c3ccccn3)c2)c1	aSyn UTR act -130
CCCc1nnc(NC(=O)c2cccc(OC)c2)s1	aSyn UTR act -91
CC(C)CN1C(=O)c2ccc(NC(=O)c3ccccc3F)cc2C1=O	aSyn UTR act -144.3
O=C(Nc1ccc(-c2ccc([N+](=O)[O-])cc2)cc1)c1ccccc1F	aSyn UTR act -69
Cc1ccccc1COc1ccc(/C=C(\C#N)C(N)=O)cc1	aSyn UTR act -105.2
Clc1ccc(-c2csc(N3CCC(c4ccccc4)C3)n2)cc1 (stereo not drawn)	aSyn UTR act -225.9
CN(N=Nc1cccc([N+](=O)[O-])c1)c1ccccc1	aSyn UTR act -108
CCc1ccc(Nc2ncnc3nc[nH]c23)cc1	aSyn UTR act -70.0
CCOC(=O)c1cnn(-c2ncnc3sc4c(c23)CCC4)c1N	aSyn UTR act -74.5
C=CCNc1nnc(Sc2ncccc2[N+](=O)[O-])s1	aSyn UTR act -115
CCOC(=O)c1csc(NC(=O)c2cc3ccccc3o2)n1	aSyn UTR act -125
COc1ccc(CCNCC(O)Cn2c3ccccc3c3ccccc32)cc1OC (stereo not drawn)	none
COc1ccc(/C=C/c2nc3ccccc3n2Cc2ccccc2OC)cc1	aSyn UTR act -152.9
Cc1ccc(-c2nn(-c3ccccc3)cc2/C=N/NS(=O)(=O)c2ccccc2)cc1	aSyn UTR act -76
COc1cccc(NC(=O)C(=O)NCCCN2CCCC2=O)c1	aSyn UTR act -65
Cc1ccc(NC(=O)c2cc(N(C)C)ccc2[P+](=O)O)cc1	aSyn UTR act -154
O=C(COc1ccc(F)cc1)c1ccc2c(c1)CCCC2	aSyn UTR act -133
O=C(Nc1cccc2ncccc12)c1ccc([N+](=O)[O-])o1	aSyn UTR act -169.5
Cc1cc(C(=O)Nc2ccc(N3CCCC3)c(Cl)c2)ccc1[N+](=O)[O-]	aSyn UTR act -62
COc1ccc2c(c1)CCC/C2=N\NC(=O)c1ccoc1C	aSyn UTR act -69.7
CSc1nc2ccc(NC(=O)C3CCCO3)cc2s1 (stereo not drawn)	aSyn UTR act -125
Cc1ccsc1/C=C1\CCc2ccccc2C1=O	aSyn UTR act -165.4
COc1ccc(C2c3ccc4ccccc4c3Oc3ncn(CCCN(C)C)c(=N)c32)cc1 (stereo not drawn)	none
COc1ccc(Nc2nc(-c3cccs3)cs2)c(OC)c1	aSyn UTR act -195.6
c1ccc(CSc2ccc(-c3cccnc3)nn2)nc1	aSyn UTR act -78
Cc1ccc(NC(=O)c2cc(-c3cccc(O)c3)on2)cc1C	aSyn UTR act -115
CSc1nc(N(C)NC(=O)c2ccc(F)cc2)c2ccccc2n1	none
COc1ccc(/C=C2\SC(=O)N(CCNC(=O)CCS(=O)(=O)c3ccc(C)cc3)C2=O)cc1	aSyn UTR act -64
COc1ccccc1NC(CC(=O)c1ccccc1)C(=O)OCC(=O)c1ccc(Br)cc1 (stereo not drawn)	aSyn UTR act -130.0
O=C(Nc1ccc(Nc2ccccc2)cc1)c1cccc(F)c1	aSyn UTR act -265.2
Cc1ccc(Nc2nc(/N=C/N(C)C)n[nH]2)cc1C	aSyn UTR act -79.2
Cc1ccc(/C=C2\SC(=S)N(CCCC(=O)Nc3ccc(O)cc3)C2=O)cc1	none
O=C(NCCC1=CCCCC1)Nc1ccc2nsnc2c1	aSyn UTR act -110
COC(=O)c1ccc(N2CCN(c3ccccc3)CC2)c(N)c1	aSyn UTR act -134
COc1ccc2c(=O)c(-c3ccccc3)coc2c1	aSyn UTR act -65
Oc1ccccc1C1NN=C(c2ccccc2)S1 (stereo not drawn)	aSyn UTR act -80
Cc1ccc(OCC(=O)Nc2ccc(F)cc2)cc1	aSyn UTR act -96
c1ccc(-c2n[nH]c(-c3ccccn3)n2)cc1	aSyn UTR act -114
CC(=O)Nc1nc(-c2ccc3c(c2)CCO3)cs1	aSyn UTR act -125
